Compounds with a hit are over-represented: about 4.5% of the library has one in this group of screens.
Jurkat NFkB inh: inhibitors of induced NF-kB luciferase reporter, primary screen, TCR NF-kB activation inhibitor project, cell-based, luminescence, uHTS. 330,000 compounds, 0.53% hits. inhibition, % at 4 µM. Jurkat, PMA/ionomycin-induced NF-kB luciferase reporter; in the data active = inhibition above about 50%
CSC inhib: cancer stem cell viability inhibitors, primary screen, luminescence | cancer stem cell-like cells viability | inhibition, % at 7.5 µM | 300,000 compounds, 1.1% hits; in the data active = inhibition above about 75%; tested in HMLE shEcad cells
697 NFkB inh: inhibitors of PMA/ionomycin-induced NF-kB reporter, 697 cells, primary screen, B-cell NF-kB inhibitor project, cell-based, luminescence, uHTS. AID 435022, 2010. 697 B-cell NF-kB luciferase reporter, 16 h. inhibition, % at 4 µM. 330,000 compounds, 0.33% hits; in the data active = inhibition above about 35%
Gli-Sufu block: Gli-Sufu pathway antagonists, primary screen, luciferase luminescence, Sufu-KO-LIGHT cells, uHTS. inhibition, % at 5 µM. 340,000 compounds, 0.74% hits. Sufu-KO-LIGHT fibroblasts, Gli luciferase reporter luminescence;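 active = inhibition above about 55%, limit read from the data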;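 also: 0% = DMSO-treated cells and 100% = wells with medium but no cells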
aSyn 5UTR inh: MLPCN primary screen, SNCA 5' untranslated region. alpha-synuclein 5'UTR reporter, inhibitor activity. inhibition, % (tested at 7.5 µM). AID 1813, 2009. 300,000 compounds, 0.82% hits; in the data active = inhibition above about 60%;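 also: H4 neuroglioblastoma cells stably carrying SNCA 5'UTR luciferase fusion; 0% = DMSO wells and 100% = positive control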
Mdm2-MdmX inh: inhibitors of human Mdm2-MdmX association, primary screen, cell-based, luminescence, split luciferase, SaOS-2, uHTS | 330,000 compounds, 3% hits | inhibition, % at 8 µM | SaOS-2 split-luciferase Mdm2/MdmX complementation | Protein Mdm4 (Homo sapiens) + E3 ubiquitin-protein ligase Mdm2 (Homo sapiens), …;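 active = inhibition of at least 50% at 8 µM in the primary screen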
Target sequence (O15151 whole entry, looked up): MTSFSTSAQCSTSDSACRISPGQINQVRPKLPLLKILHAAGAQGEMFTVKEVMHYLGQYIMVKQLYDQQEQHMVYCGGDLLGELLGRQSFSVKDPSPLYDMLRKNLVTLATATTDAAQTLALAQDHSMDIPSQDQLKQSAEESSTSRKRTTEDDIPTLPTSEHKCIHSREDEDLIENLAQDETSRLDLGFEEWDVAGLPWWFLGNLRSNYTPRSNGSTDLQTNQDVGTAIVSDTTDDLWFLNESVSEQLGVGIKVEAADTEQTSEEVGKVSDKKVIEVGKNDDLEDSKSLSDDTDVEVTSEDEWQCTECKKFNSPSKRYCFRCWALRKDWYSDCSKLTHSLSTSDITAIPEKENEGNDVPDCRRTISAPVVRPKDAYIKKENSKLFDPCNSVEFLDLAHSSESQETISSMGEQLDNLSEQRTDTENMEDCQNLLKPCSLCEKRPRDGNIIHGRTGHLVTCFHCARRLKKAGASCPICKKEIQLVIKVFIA
Target sequence (Q00987 whole entry, looked up): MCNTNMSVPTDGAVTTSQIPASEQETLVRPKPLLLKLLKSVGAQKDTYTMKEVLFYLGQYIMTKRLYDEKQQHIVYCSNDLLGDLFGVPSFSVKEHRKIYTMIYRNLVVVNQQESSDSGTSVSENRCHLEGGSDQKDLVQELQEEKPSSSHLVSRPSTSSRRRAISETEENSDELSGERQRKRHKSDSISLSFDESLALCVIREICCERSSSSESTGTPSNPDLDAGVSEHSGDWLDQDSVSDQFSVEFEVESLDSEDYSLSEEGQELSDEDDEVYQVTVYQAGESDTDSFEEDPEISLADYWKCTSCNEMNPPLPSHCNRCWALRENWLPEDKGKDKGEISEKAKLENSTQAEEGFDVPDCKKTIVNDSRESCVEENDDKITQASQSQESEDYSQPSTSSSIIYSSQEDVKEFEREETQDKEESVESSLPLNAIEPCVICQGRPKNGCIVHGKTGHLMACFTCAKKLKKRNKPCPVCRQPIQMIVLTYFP
Jurkat NFkB conf: PMA/ionomycin-induced NF-kB reporter inhibitors, Jurkat retest, confirmation, T-cell NF-kB inhibitor project, cell-based, luminescence, single concentration; shares compounds with Jurkat NFkB inh; Jurkat NF-kB luciferase, 16 h; inhibition, % at 4 µM; 2,700 compounds, 27% hits;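 active = inhibition reaching about 45% at 4 µM in either replicate, limit read from the data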;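 also: plate controls were PMA/ionomycin stimulated DMSO wells for no effect and unstimulated DMSO wells for full effect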
697 NFkB conf: PMA/ionomycin-induced NF-kB reporter inhibitors, 697 retest, confirmation, B-cell NF-kB inhibitor project, cell-based, luminescence, single concentration; 697 B-cell NF-kB luciferase, 16 h; 2,000 compounds, 35% hits; inhibition, % at 4 µM; shares compounds with 697 NFkB inh; in the data active = inhibition mostly above about 28%, no sharp cut-off; inactive = mostly below about 22%
Mdm2 MdmX conf: Mdm2-MdmX complex disruptors, retested hits, confirmation, luminescence, single concentration | shares compounds with Mdm2-MdmX inh | Mdm2-MdmX binding, luminescent assay | inhibition, % at 8 µM | 10,000 compounds, 55% hits | AID 489028, 2010; in the data active = inhibition above about 40%
Full FLuc ctr: full-length luciferase signal inhibition, confirmation, counter-screen for Mdm2/MdmX interaction inhibitor project, cell-based, single concentration, SaOS-2; shares compounds with Mdm2-MdmX inh; SaOS-2 full-length luciferase counterscreen, luminescence; inhibition, % at 8 µM; 6,200 compounds, 77% hits;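 active = mean inhibition at 8 µM reaching about 37%, which flags the compound as non-specific, limit read from the data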;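 also: p53-null SaOS-2 cells with luciferase driven by a doxycycline-inducible promoter; compound on cells about two nights before reading with doxycycline added after day one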
An asterisk follows results filed as active; . = not tested or not shown.

SMILES | Jurkat NFkB inh | CSC inhib | 697 NFkB inh | Gli-Sufu block | aSyn 5UTR inh | Mdm2-MdmX inh | Jurkat NFkB conf | Mdm2 MdmX conf | Full FLuc ctr | others
C/C(=N\NC(=O)c1c(Cl)c(C)nn1C)c1ccc(NC(=O)C2CCC2)cc1 | 61.8* | 32.6 | 1.6 | 48.0 | 44.0 | 56.0* | 16.9 | 75.1* | 66.9*
Cc1cc(C)c2nc(C)cc(Nc3ccc(C(=O)N(C)C)cc3)c2c1 | 4.1 | -0.8 | 8.3 | 4.9 | -19.3 | 44.2 | . | . | .
COc1ccc(COC(=O)c2cc([N+](=O)[O-])ccc2N2CCOCC2)cc1F | 93.3* | 60.1 | -67.5 | 41.1 | 68.3* | 72.2* | 64.8* | 77.9* | 124.8*
Cc1cccc(Nc2nc(N)nc(CCl)n2)c1C | 87.6* | -2.2 | 33.8 | 81.2* | 3.2 | 100.3* | 23.8 | 100.1* | 60.3*
Cc1c(Cl)cccc1NC(=O)CCNC(=O)N1CC(=O)Nc2ccccc21 | 0.9 | -0.8 | 5.3 | -29.3 | -5.4 | 3.1 | . | . | .
O=C(N/N=C\c1cccc(Cl)c1)c1n[nH]c2c1CCCC2 | -151.7 | 7.9 | -191.6 | -80.3 | -151.8 | -104.5 | -62.9 | . | .
COc1ccc(CC(=O)Nc2cccc(-c3nnc(-c4cccc(C)c4)o3)c2)cc1OC | 50.6* | 63.1 | -82.9 | -16.3 | -187.4 | 93.4* | 60.6* | 61.1* | 41.1*
O=C1CC(c2cc(Br)ccc2F)c2cc3c(cc2N1)CCC3 (stereo not drawn) | 72.7* | 82.4* | 8.4 | 37.1 | 65.1* | 65.9* | 48.0* | 55.8* | 95.0*
CC(=O)NC12CC3CC(C1)CC(C(=O)OCC(=O)c1ccc4c(c1)OCCO4)(C3)C2 | -164.3 | -8.4 | -8.2 | -33.0 | -134.0 | 9.8 | -81.0 | . | .
CCN1C[C@@H]2[C@@H]3C(=O)N(C)C(=O)[C@@H]3[C@](C)(C(=O)OC)N2C1=NC | . | . | 5.9 | 1.2 | . | 1.4 | . | . | .
CCCCCCCCCn1c2c(c(=N)c3c1CCC3)CCC2 | 90.9* | 55.7 | 93.5* | 93.9* | 85.7* | 95.2* | 73.5* | 92.8* | 54.8* | 697 NFkB conf=-22.3
Cc1ccc(C)c(C(=O)C(C)Sc2nc3nn(-c4ccccc4)c(=O)c-3c3n2CCCCC3)c1 (stereo not drawn) | 16.2 | -4.4 | 5.0 | 6.9 | 4.4 | 33.8 | . | . | .
Cc1ccc(C)c(N=Nc2ccc(O)c3ncccc23)c1 | 78.3* | 103.4* | -103.2 | 66.9* | 33.3 | 97.0* | 65.5* | 96.3* | 50.6*
O=C1CC(c2ccccc2Br)c2cc3c(cc2N1)CCC3 (stereo not drawn) | 54.7* | 66.6 | -46.7 | . | 12.3 | 58.1* | 12.2 | 61.5* | 55.9*
CNC[C@@H](CC1CCCCC1)NC[C@H](CC(C)C)NCCc1cccc(C(F)(F)F)c1 | 86.1* | 110.7* | 11.8 | -2.7 | 122.0* | 98.7* | 45.2 | 100.0* | 49.9*
COc1cc(/C=C2\SC(=Nc3ccc(O)cc3)NC2=O)cc(OC)c1OC | 58.7* | 59.8 | 2.2 | -2.1 | -9.4 | 52.1* | 0.7 | 64.8* | 28.2
COc1cc(NC(=S)NC(=O)C(C)C)ccc1NC(=O)c1cc2ccccc2o1 | -47.2 | 5.1 | -29.1 | 8.7 | -7.5 | 18.4 | . | . | .
CNC[C@@H](Cc1ccccc1)NC[C@@H](CC1CCCCC1)NCCCc1ccccc1 | 91.3* | 110.6* | 21.7 | 8.0 | 124.9* | 97.9* | 23.5 | 99.8* | 52.0*
